# A549 viability: counter-screen for Nrf2 inhibitors: cytotoxicity in A549 cells | A549 ARE-Fluc cells, CellTiter-Fluor viability, 18-24 h | Potency, µM (top dose mostly 46 µM), for the others: at the top dose activity change, negative = cytotoxicity, hits mostly inhibitors | actives 0.16% (n = 390,000) | AID 504648; further: on the % scale 0 is the no-effect control and ±100 the full control effect
#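 A549 ARE-Fluc cells in 5% FBS OPTI-MEM, 5000 cells/well, rested 2 h then exposed to compounds in concentration-response for 18-24 h at 37 °C. Viability by CellTiter-Fluor fluorescence (Ex 405/Em 525) after 30 min; luciferase luminescence (BugLite, 15 min, RT) read afterwards.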
# Nrf2 ARE act: activates Nrf2 signaling; Potency, µM (highest dose often 46.1 µM), inactives show at the top dose activation, hits mostly activators; AID 624171; AREc32 ARE-luciferase reporter (MCF7-derived line), luminescence, 24 h; actives 0.31% (n = 410,000); further: % of control where 0% means no effect; nearly all actives have a fitted effect of over 65% in size
#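 Nrf2 activation is followed as ARE-luciferase induction in the AREc32 line after one day of compound treatment; luminescence is read with Steady-Glo.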
# Nrf2 block: inhibitors of Nrf2 signaling. A549 ARE-Fluc reporter, luciferase luminescence, 18-24 h. actives 2.1% (n = 360,000). AID 504444. Potency, µM (top dose mostly 46 µM), for inactives: top-dose activity change, negative = inhibition, usual class: inhibitors; further: on the % scale 0 is the no-effect control and ±100 the full control effect; nearly all actives have a fitted effect of over 60% in size
#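 Quantitative HTS in A549 cells stably bearing an antioxidant response element-firefly luciferase construct. Inhibition of Nrf2-driven transcription was scored by luminescence after 18-24 h of compound exposure at 37 °C.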
# TGFb SMAD3 inh: TGF-b pathway inhibition; HepG2 CAGA-GFP TGF-b/SMAD3 reporter, GFP fluorescence, 18 h; TGF-beta stimulated, 500 pg/mL final; Potency, µM (top dose mostly 46.1 µM), for the others: at the highest dose activity, negative = inhibition, hits mostly inhibitors; actives 1.2% (n = 410,000); AID 588855; further: on the % scale 0 is the no-effect control and ±100 the full control effect; nearly all actives have a fitted effect of over 65% in size
#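 GFP signal (ex488/em500-530) from TGF-beta-stimulated HEPG2 CAGA-GFP cells, 500 pg/mL final, 18 h at 37 degrees C in DMEM plus 1% FBS, normalized to unstimulated and DMSO-stimulated controls.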
# HepG2 viability: HepG2 cytotoxicity, counter-screen for TGF-b inhibitors | Potency, µM (titrated, usually from 46.1 µM), inactives show at the top dose activity change, negative = cytotoxicity, most hits filed as cytotoxic | AID 588856 | actives 0.76% (n = 410,000) | HepG2 CAGA-GFP viability, ATP luminescence, 18 h
#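 CellTiter-Glo luminescence gave cytotoxicity after 18 hours at 37 degrees C. The cells were HepG2 CAGA-GFP in 1% FBS DMEM, stimulated with 500 pg/mL TGF-beta after compound addition. %Activity was normalised to no-cell wells (complete cell-killing) and DMSO (no toxicity), and curves were fitted and classified.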
# Starred values were filed as active, the others as inactive; ? = inconclusive; · = no result shown. An excerpt weighted towards active compounds, which were near 3.6% of everything screened. The call rests on the fitted dose curve; in most records, active means well fitted curve in the direction sought with a large enough effect; inconclusive means small, poorly fitted or top-dose-only effect, or another doubt; inactive means no such curve, though single readings can be large; an effect the other way counts as inactive or inconclusive. Potency means the concentration at half of the fitted maximal effect.
SMILES,A549 viability,Nrf2 ARE act,Nrf2 block,TGFb SMAD3 inh,HepG2 viability
Cc1ccc(-c2nc(N)s[n+]2-c2ccccc2)cc1,5%,2%,14%,7%,-3%
Nc1ccc(/C=C/c2ccc3cccnc3c2)cc1,·,·,·,-9%,-12%
CC1=NN2C(=N)/C(=C\c3cc(C)n(Cc4ccccc4)c3C)C(=O)N=C2S1,-10%,3%,-12%,8%,-15%
Cc1cc(Cl)c(S(=O)(=O)N2CCN(c3cccc(C)c3C)CC2)cc1OCC(N)=O,-6%,0%,?,?,-94%
COCc1cc(C)nc(SCC(=O)NC2CCCCC2C)c1C#N (stereo unspecified),-4%,-1%,-16%,4%,0%
O=C(CN(CCc1ccccc1)S(=O)(=O)c1ccccc1)NCc1ccc(Cl)cc1,-13%,0%,21µM*,?,-4%
N#C/C(=C\c1ccccn1)c1ccccn1,-2%,22µM*,?,-10%,-17%
COc1ccc(NC(=O)Cn2c(=O)oc3cc(S(=O)(=O)N4CCCC4)ccc32)cc1,3%,0%,-8%,5%,0%
CC1CCc2c(nc3ncnn3c2NCCc2ccccc2F)C1 (stereo unspecified),?,0%,3.3µM*,-3%,-9%
CN1CCN(S(=O)(=O)c2cc(C(F)(F)F)ccc2Cl)CC1,-8%,-1%,-1%,-1%,20%
O=C(NC(=S)Nc1cccc(Cl)c1N1CCCCC1)c1cccs1,?,8%,·,?,-17%
CC(=O)NC(CCS(C)(=O)=O)C(=O)Nc1cc(Cl)ccc1Cl (stereo unspecified),1%,-1%,0%,-3%,-4%
O=CN1CCN(C(=O)c2ccccc2Cl)CC1,0%,0%,2%,2%,72%
CCOC(=O)C1=C(CN(C)Cc2ccccc2)NC(=O)NC1c1ccc(OC(C)C)cc1 (stereo unspecified),-13%,1%,26µM*,?,-43%
CCOc1ccc(-c2noc(CSc3nnc(-c4ccccc4)n3-c3ccccc3)n2)cc1,-10%,-1%,?,21%,3%
CN1CCN(C2Cc3ccc(F)cc3Sc3cc(F)c(Cl)cc32)CC1 (stereo unspecified),4%,-3%,1%,?,20µM*
CC(C)C(=O)Nc1cccc(COc2ccc(CN(Cc3ccccc3)C(=O)OC(C)(C)C)cc2)c1,-4%,4%,16µM*,-35%,-12%
CCOC(=O)c1ccc(NS(=O)(=O)c2cc(-c3onc(C)c3C)ccc2C)cc1,-9%,1%,21µM*,-13%,-1%
COc1ccc(NC(=O)NCCCN2CCN(c3cc(C)ccc3C)CC2)cc1,-1%,1%,-1%,?,13µM*
COc1ccc2c(C(=O)CCl)c[nH]c2c1,?,1%,?,14µM*,6.3µM*
O=C(/C=C\c1ccco1)NC(=S)Nc1ccccc1O,-1%,7.1µM*,10%,-15%,-20%
O=C(NCCCn1ccnc1)c1nn2c(C(F)(F)F)cc(-c3ccc(Br)cc3)nc2c1Cl,?,2%,-17%,18%,5.6µM*
Cc1cccc2[nH]c3c(N4CCC5(CC4)OCCO5)ncnc3c12,·,3%,?,-3%,-24%
O=c1oc2ccccc2cc1-c1ccc(O)cc1,-1%,7%,19%,3%,-3%
CCN(Cc1nc2ccccc2c(=O)[nH]1)C(=O)COc1ccccc1Cc1ccccc1,-15%,1%,16µM*,-18%,-9%
SMILES,A549 viability,Nrf2 ARE act,Nrf2 block,TGFb SMAD3 inh,HepG2 viability
COc1ccc(C=NNC(=S)NN=Cc2ccc(OC)c(OC)c2)cc1OC,4%,12%,15µM*,-1%,-11%
COc1ccc(CC2S/C(=N/N=C/c3ccccc3O)NC2=O)cc1 (stereo unspecified),-1%,0%,-20%,7.9µM*,-51%
O=C(Nc1ccc2c(c1)OCO2)C1CCCN1C(=O)OCc1ccccc1 (stereo unspecified),2%,-1%,-8%,11%,-2%
COc1ccc(N2C(=O)C3C(C2=O)C2C=CC3C23CC3)c([N+](=O)[O-])c1 (stereo unspecified),-1%,0%,-18%,-15%,-6%
O=C(CCc1ccccc1)NC(c1cccs1)c1cc(Cl)c2cccnc2c1O (stereo unspecified),?,-1%,16µM*,?,-1%
COCCCNC(=O)c1ccc(-n2c(-c3ccccc3)cc3c2CCCCC3)cc1,-14%,?,?,?,-9%
CS(=O)(=O)N1CCN(C(=O)Cc2ccc([N+](=O)[O-])cc2)CC1,4%,1%,-5%,-20%,-17%
Cc1ccc(S(=O)(=O)N2CCN(c3ncnc4sccc34)CC2)cc1C,-11%,4%,?,?,-3%
CCc1cccc(NS(=O)(=O)c2ccc3c(c2)CC(C)N3C(=O)C2CC2)c1 (stereo unspecified),-21%,0%,12µM*,7.1µM*,-29%
O=C(Nc1cc(S(=O)(=O)Nc2ccccc2Cl)ccc1O)c1cc2c(s1)CCCC2,1%,0%,6%,-1%,-53%
O=S(=O)(c1ccccc1F)N1CCc2ccccc2C1,1%,0%,-7%,22%,6%
CS(=O)(=O)c1ccc(C(=O)OCC(=O)N2CCOCC2)cc1[N+](=O)[O-],·,?,·,7.1µM*,8.9µM*
OC1c2cc(Br)ccc2N=C2CCCCCN21 (stereo unspecified),·,6%,·,-18%,-24%
O=C(CCl)Nc1cc2[nH]c(=O)[nH]c2cc1Br,23µM*,?,21µM*,?,-86%
COc1cc2ccccc2cc1C(=O)N1CCN(c2nc3c(F)cccc3s2)CC1,-3%,0%,·,19%,16%
O=C(COC(=O)C1CC2CCCC(C1)C2=O)Nc1ccc(Cl)cn1 (stereo unspecified),1%,-1%,7%,7%,5%
CCN1CCN(Cc2ccc(NC(=O)c3ccc(C)c(/C=C/c4cnc(Nc5cc(N6CCNCC6)nc(C)n5)cn4)c3)cc2C(F)(F)F)CC1,?,-6%,18µM*,?,18µM*
Cc1ccc(-n2cc(CNC(C)c3cnn(C)c3)c(-c3ccc(F)cc3)n2)cc1 (stereo unspecified),0%,6%,-4%,-23%,7%
Cc1ccc(C(=O)CSC2=C(C#N)C(c3ccco3)C3=C(CC(C)(C)CC3=O)N2)cc1 (stereo unspecified),?,6%,16µM*,-25%,-13%
